Source: PubChem
Compounds with a hit are over-represented: about 2.3% of the library has one in this group of screens.
CHO-K1 Ca PAM: nonselective calcium activators in parental CHO-K1 cells, primary screen, counter-screen for M1 PAM project, cell-based, Fluo-8 calcium fluorescence, full deck, 1536-well; ATP EC20; 0% at ATP EC20, 100% at ATP max; activation, % at 3 µM; 360,000 tested, 0.02% active;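 active = activation above the run cutoff, the mean activation of all test compounds plus 3 SD, cut at about 40% in these data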;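 also: peak over basal fluorescence ratio in a 140 s read after ATP addition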
M1 PAM: human M1 muscarinic receptor positive allosteric modulators, primary screen, CHO-K1 cells, Fluo-8 calcium fluorescence, 1536-well; CHO-K1 hM1, ACh EC20; 0% = ACh EC20, 100% = maximal ACh; activation, % at 3 µM; 360,000 tested, 0.088% active; AID 588819, 2011; in the data active = activation above about 19%, passing the limit was not always enough
Target sequence (P11229 whole entry, looked up): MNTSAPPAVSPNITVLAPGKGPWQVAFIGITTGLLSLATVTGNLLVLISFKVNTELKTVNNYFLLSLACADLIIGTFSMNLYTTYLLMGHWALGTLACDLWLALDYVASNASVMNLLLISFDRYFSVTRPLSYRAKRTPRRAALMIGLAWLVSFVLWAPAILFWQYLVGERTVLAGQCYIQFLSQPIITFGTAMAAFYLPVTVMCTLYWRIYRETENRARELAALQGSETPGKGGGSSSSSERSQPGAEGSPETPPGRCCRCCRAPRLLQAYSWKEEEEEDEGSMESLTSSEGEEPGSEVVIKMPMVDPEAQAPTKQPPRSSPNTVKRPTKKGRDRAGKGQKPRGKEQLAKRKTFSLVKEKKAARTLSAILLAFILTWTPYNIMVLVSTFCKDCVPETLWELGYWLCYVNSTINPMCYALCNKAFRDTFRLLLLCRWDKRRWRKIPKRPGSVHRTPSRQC
CHO-K1 Ca antag: M1 antagonist counterscreen hit in parental CHO-K1 cells; inhibition, % at 3 µM; 360,000 tested, 0.6% active; AID 602250; ATP-induced calcium, Fluo-8 fluorescence;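 active = inhibition above a per-plate cutoff, the plate's mean sample inhibition plus 3 SD, cut at about 24% in these data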
M1 antag: human M1 muscarinic receptor antagonists, primary screen, CHO-K1 cells, Fluo-8 calcium fluorescence, 1536-well. CHO-K1 hM1, ACh EC80 antagonist. inhibition, % at 3 µM. 360,000 tested, 1.3% active. AID 588852, 2011;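 active = percent inhibition above its own plate's cutoff, namely the mean of that plate's compound wells plus 3 SD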;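 also: peak over basal fluorescence ratio during 140 s after agonist addition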
CHO-K1 Ca ag: counter-screen for M1 agonists: effect in parental CHO-K1 cells; Fluo-8 calcium fluorescence; scaled to maximal ATP response, vehicle zero; activation, % at 3 µM; 360,000 tested, 0.48% active; in the data active = activation above about 15%;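 also: untransfected CHO-K1 host cells lacking M1 receptor as counterscreen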
M1 ag: human M1 muscarinic receptor agonists, primary screen, Fluo-8 calcium fluorescence, CHO-K1 cells, HTS. Muscarinic acetylcholine receptor M1 (Homo sapiens), P11229. CHO-K1 hM1, agonist mode; 0% DMSO, 100% acetylcholine EC100. activation, % at 3 µM. 360,000 tested, 0.33% active;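 active = activation above the run's mean compound activation plus 3 SD, cut at about 16% in these data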;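 also: peak over basal fluorescence ratio within a 140 s kinetic read after compound addition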
Large screens that a line does not name were inactive.

OC(CN1CCCC(C(F)(F)F)C1)c1ccccc1 (stereo not drawn)	M1 PAM 34.0
CCc1sc(C(=O)Nc2ncccc2C)cc1C	none
Cc1ccccc1CN1CCC(CNC(=O)C2CCCN(c3ncnc4c3nc3n4CCCCC3)C2)CC1 (stereo not drawn)	M1 antag 101.5
COc1ccc(NC(=O)C2CCN(c3nc(-c4ccc(OC)cc4)no3)CC2)cc1	none
CC(C)N1CCN(C(=O)c2ccc(OC3CCN(CCc4ccccc4)CC3)cc2)CC1	M1 antag 43
CCCS(=O)(=O)NC(=O)C1(C)CCCN(C(=O)c2ccccc2OC(F)(F)F)C1 (stereo not drawn)	none
CN1C(=S)N(c2cccnc2)C(=O)/C1=C\c1ccc(C(C)(C)C)cc1	none
COC(=O)c1[nH]c2cccc(OC)c2c1NC(=O)CN(C)CC1OCCO1	CHO-K1 Ca antag 23.7
CNc1nc(Nc2ccc(C(=O)OC)cc2)c2sccc2n1	none
COc1ccccc1NS(=O)(=O)c1cccc(-n2c(O)c(C=Nc3ccccc3C(=O)O)c3ccccc3c2=O)c1	M1 antag 70
Cc1cccc(OC(=O)NCCOC(=O)N(O)c2ccc(Cl)cc2)c1	CHO-K1 Ca antag 24.1
Cc1cc(C)n2nc(SCc3cccc(S(=O)(=O)N(C)C)c3)nc2n1	none
CN(C)C(CNC(=O)c1ccc(Br)cc1)c1ccco1 (stereo not drawn)	none
CCS(=O)(=O)c1ncc(Cl)c(C(=O)Nc2ccc(S(=O)(=O)N(C)c3ccccc3)cc2)n1	M1 antag 87.6
COc1ccc(C(=O)N/C(=C\c2ccco2)C(=O)OCc2ccco2)cc1	none
Cc1ccc(OS(=O)(=O)c2c(C)nn(C)c2Cl)c(C)c1	M1 antag 62
CCN(c1cccc(C)c1)C(C(=O)Nc1ccc(OC)cc1)c1cc2c(cc1[N+](=O)[O-])OCO2 (stereo not drawn)	none
Cc1onc(-c2ccccc2)c1C(=O)NNC(=O)c1ccccc1	none
CC(C)(CO)CNC(=O)CCc1nnc(C2(c3ccc(Cl)cc3)CCC2)o1	none
Cc1nc2c(nnn2Cc2ccccc2)c(=O)[nH]1	CHO-K1 Ca antag 25.3
Cc1ccc2c(=O)c(CN3CCCCCC3)c(C)[nH]c2c1C	M1 antag 72
O=C(COC(=O)C1CC2C=CC1C2)Nc1cccc(S(=O)(=O)N2CCCCCC2)c1 (stereo not drawn)	CHO-K1 Ca ag 16
CC(C)CC(=O)Nc1nnc(S(=O)(=O)N2CCc3ccccc32)s1	CHO-K1 Ca antag 28.5
CCN(C(=O)C1CCN(c2nc(-c3ccc(OC)cc3)no2)CC1)c1ccc(OC)cc1	M1 antag 41.8
COC(=O)[C@@H](Cc1c[nH]c2ccccc12)NC(=O)c1ccc2c(c1)OCO2	CHO-K1 Ca ag 22.9
CCOC(=O)[C@@H](NC(=O)CC[C@H]1O[C@@H](n2ccc(=O)[nH]c2=O)[C@H](O)[C@@H]1O)C(C)C	none
CN(C(=O)Nc1ccccc1)C1CCCc2ccccc21 (stereo not drawn)	CHO-K1 Ca ag 16.1
O=[N+]([O-])/C(C(=C(Cl)Cl)N1CCN(Cc2ccccc2)CC1)=C1\NCCN1Cc1ccc(Cl)nc1	M1 antag 42.9
CN1C(=S)N(c2cccnc2)C(=O)/C1=C\c1ccc(N(C)C)cc1	M1 antag 44.2, CHO-K1 Ca ag 21.0, M1 ag 39.4
C=C(C)CNC(=S)N/N=C(\C)c1ccc(-n2ccnc2)cc1	none
CC(C)Cn1c(N)c(C(=O)COC(=O)CC23CC4CC(CC(C4)C2)C3)c(=O)n(C)c1=O	M1 antag 33
CC(=O)OC1(C)C=Cc2ccccc2C1=NS(=O)(=O)c1ccccc1 (stereo not drawn)	none
Cc1ccccc1NC(=O)CC(=O)Nc1ccccc1C	none
CC(C)Cn1c(N)c(C(=O)COC(=O)COc2cccc(C(F)(F)F)c2)c(=O)n(C)c1=O	M1 antag 32, CHO-K1 Ca ag 15
COc1ccc(NC(=O)CCc2nnc3ccc(NCc4ccco4)nn23)cc1	M1 PAM 25.5
CCCCCOC(=O)C1=C(C)Nc2ncnn2C1c1cccs1 (stereo not drawn)	M1 antag 26.9
[O-]/C(=C(\C(=S)Nc1cccc2ccccc12)[n+]1ccccc1)c1ccc(Cl)s1	none
Cc1ccc(OCCC(=O)OCC(=O)c2c(N)n(CC(C)C)c(=O)n(C)c2=O)cc1	none
O=C1/C(=C\c2cc([N+](=O)[O-])ccc2O)SC(=S)N1Cc1ccc(Cl)cc1	M1 antag 36, M1 ag 23
Cc1ccc(N2CC(O)(c3cccs3)[N+]3=C2CCCC3)cc1 (stereo not drawn)	M1 antag 40
Nc1ccn(C2OC(CCl)C(O)C2O)c(=O)n1 (stereo not drawn)	none
COc1cc(NS(=O)(=O)c2ccc(-n3cccn3)cc2)cc(OC)c1	none
CCN(CC)S(=O)(=O)c1ccc(N2Cc3ccccc3C2=N)cc1	M1 antag 29.9
O=C(NCCCN1CCOCC1)C(=O)N/N=C/c1c(Cl)cccc1Cl	none
ClC1=CN(C2=NCCC2)CC1	none
O=C1c2ccccc2S(=O)(=O)c2cc(C(=O)N(c3ccccn3)c3ccccn3)ccc21	CHO-K1 Ca ag 70.5, M1 ag 51.0
Cc1ccc(NS(=O)(=O)c2ccc(C(=O)N3CCC3)cc2)cc1	none
COc1ccc(NC(=O)c2ccc3ccccc3c2OC)cc1	CHO-K1 Ca ag 22.0
CCN1/C(=C/c2sc(-c3ccccc3C)c[n+]2C)Sc2ccccc21	CHO-K1 Ca antag 34, M1 antag 48
CN1OC[C@@H]2CN(C(=S)NCCc3ccccc3)[C@H](c3ccc(-n4ccnc4)cc3)C[C@@H]21	none
O=c1[nH][nH]c2c1C(c1ccc(Cl)c(Cl)c1)OC(CCc1ccccc1)C2 (stereo not drawn)	none (no result: M1 PAM, M1 antag, M1 ag)
OC(CN1CCN(c2cccc(C(F)(F)F)c2)CC1)c1c[nH]c2ccccc12 (stereo not drawn)	CHO-K1 Ca antag 29.8
Cc1cccc(N2CC(O)(c3cccs3)[N+]3=C2CCCC3)c1 (stereo not drawn)	none
Cc1ccc(C)c(NC(=S)/C(=C(\[O-])c2ccc(Cl)s2)[n+]2ccccc2)c1	M1 antag 23
Cc1nc2ccccc2c2c(N)c3ccccc3n12	CHO-K1 Ca ag 17
CCC[C@H]1CN(Cc2cccnc2)C(=O)[C@@H]1CC(=O)Nc1ccc(Br)cc1	none
